Each structure is given as a SMILES string. In all, about 190,000 compounds went through this assay and about 3,100 (1.6%) were called active. The list comes from a sample in which actives are over-represented; it also holds similar structures and randomly drawn compounds. Unmarked numbers belong to inactive results. No stated cut-off is given here; in the data, active means fold change above about 3.3; inconclusive means no clear call, values can overlap the other calls; inactive means below that.

The assay in a line: activators of NF-kB expression in neurons, primary screen, cell-based, HTS (AID 1239). The settings on record: human neuronal cells, NF-kB reporter expression; at 12.5 µM; active compounds read high.
With `CC(CNC(=O)c1ccc(N)cc1)NC(=O)c1ccc(N)cc1` (configuration not stated), the fold change was 1.46.

`COc1ccc(OC)c(C(=O)c2ccc(C(=O)N3CCN(Cc4csc(C)n4)CC3)cc2)c1`: the fold change was 1.07. As to `CN(c1ccccc1)c1ccc(/C=c2\s/c(=C(/C#N)C(=O)C(C)(C)C)n(Cc3ccco3)c2=O)cc1`, the fold change is 1.52. For `Cc1cc(C(C)(C)C)cc(C)c1N` the value was 1.01. For `S=c1[nH]nc(/C=C/c2ccccc2)o1` the value was 1.12; for `O=C1/C(=C/c2cccs2)CCc2ccccc21`, 5.83 (active). Take `COc1ccc(-c2noc(CSc3ccc(C)cc3)n2)cc1`: the fold change was 1.04. `O=C(c1cc(-c2cccs2)on1)N1CCCCC1`: the fold change was 5.06 (active). For `O=C(Nc1ccc(Cl)cn1)Nc1cccs1` the value was 1.65; for `Cc1ccc(Cn2ccc(NC(=O)c3cc(C(C)C)on3)n2)cc1`, 1.16. For `C/C(=N/O)c1ccc(N2C(=O)C3C4C=CC(C3C2=O)C2C3C(=O)N(c5ccc(/C(C)=N/O)cc5)C(=O)C3C42)cc1` (configuration not stated) the value was 1.33; for `CCOc1ccc2nc(C(=O)N3CCCC(C)C3)sc2c1` (configuration not stated), 8.66 (active). Under `Cc1nc(-c2ccc(Cl)cc2)sc1C(=O)CBr` stands 1.42. For the molecule `COc1ccc(N2CCN(C(=O)/C(C#N)=C/c3ccccc3)CC2)cc1`, the fold change is 0.72.

In the case of `Cc1ccc(OCC(=O)NC(C)c2ccccc2)c([N+](=O)[O-])n1` (configuration not stated), the fold change is 1.1. For `COc1ccc(-c2csc(NC(=O)COC(=O)c3ccc(Br)o3)n2)cc1` the value was 1.92. `C=CCN(Cc1nc(-c2cc(OC)c3c(c2)OCO3)oc1C)C1CCS(=O)(=O)C1` (configuration not stated): the fold change was 1.14. For `COc1cc(SC)ccc1C(=O)Nc1cc(C)ccn1` the value was 1.01. For `C/C(=N\N)c1c(-c2ccccc2)c2cc(Br)ccc2[nH]c1=O` the value was 0.98; for `COc1ccc(C(=O)Nc2ccc(F)cc2F)cc1`, 3.39 (active). `CC(C)c1ccc(C(=O)NCCCc2ccccc2)cc1`: the fold change is 4 (active). For `CC(C)(C)n1ncc2c(=O)n(Cc3ccc(Cl)cc3)cnc21` the value was 1.03. For `CC(=O)Cc1nsc(NC(=O)c2csc3c2CCCC3)n1` the value was 1.73; for `CCCC1(C(=O)OC)NC(c2ccco2)C2C(=O)N(C)C(=O)C21` (configuration not stated), 1. Consider `O=C(Cc1cccc2ccccc12)Nc1ccc2oc(-c3ccccc3)nc2c1`, for which the fold change was 1.24. Under `C=CCNC(=O)CC12CC3CC(C1)CC(CC(=O)NCC=C)(C3)C2` stands 1.38; under `CSc1nc(N(C)NC(=O)c2cccc(C)c2)c2ccccc2n1`, 3.68 (active). Under `O=C(NC(=S)Nc1ccc(S(=O)(=O)Nc2ncccn2)cc1)c1cccc(Br)c1` stands 0.92; under `NS(=O)(=O)c1cccc(NC(=O)CN2CCCc3ccccc32)c1`, 0.95. Under `O=C(Nc1nc(-c2cccnc2)cs1)c1ccccc1F` stands 1.73; under `COC(=O)CSc1nc(C)c2ccc(OC)cc2n1`, 1.13; under `COc1ccccc1NC(=S)N1CCN(C(c2ccccc2)c2ccccc2)CC1`, 0.89. As to `COc1cccc(OCCCN2CCCCCC2)c1`, the fold change is 1.08. For `COc1ccc(-c2noc(-c3ccc(C)cc3)n2)cc1` the value was 5.86 (active); for `C/C(=N\Nc1nc(Nc2ccccc2)nc(N2CCOCC2)n1)c1cccs1`, 0.45.

`Cc1cc(C)n(CCNCc2c(C(=O)N3C[C@@H](C)O[C@@H](C)C3)nc3ccc(Cl)cn23)n1`: the fold change is 0.98. For `Cc1cccc(-c2noc(-c3ccc(F)cc3)n2)c1` the value was 8.41 (active); for `COc1cc(SC)ccc1C(=O)Nc1nc(C)cs1`, 0.52. Under `COc1ccc(-c2nc3cc([N+](=O)[O-])ccc3o2)cc1OC` stands 1.48; under `O=C(/C=C/c1ccc(Cl)cc1)Nc1ccc(Br)cn1`, 1.07.

Regarding `Cc1nc(N2CCC(C)CC2)c2c(C)c(C(=O)Nc3cc(F)ccc3C)sc2n1`, the fold change is 0.88. In the case of `O=C(COc1ccccc1[N+](=O)[O-])NC1CC1`, the fold change was 1.17. For the molecule `COc1ccc(C2=NOC(COC(=O)c3ccc4ccccc4n3)C2)cc1` (configuration not stated), the fold change is 1.25. For `CCn1nc(C)cc1C(=O)N1CCCC(C(=O)c2cccc(OC)c2)C1` (configuration not stated) the value was 1.1; for `COc1ccc(C2=NN(c3nc4ccccc4s3)C(=O)C2)cc1`, 1.02. Under `CC1=NCCN1S(=O)(=O)c1cccc([N+](=O)[O-])c1` stands 1.03. For `Cc1ccc2cc3cc(C(=O)N4CCCCCC4)oc3nc2c1` the value was 4.26 (active); for `COc1ccc(O)c(C(=O)c2cnc3c(c2)c(-c2ccc(F)cc2)c(C#N)c(=O)n3C)c1`, 0.93; for `CCCCSc1nc2ccccc2[nH]1`, 2.06.

On to `C/C(=N\Nc1ncc(Cl)cc1Cl)c1ccc(S(=O)(=O)NCc2ccco2)cc1`, for which the fold change was 1.29. For `CCC(C)(NC(=O)c1ccccn1)C(=O)NC1CCCCC1` (configuration not stated), the fold change is 1.15.

Take `COCCNc1nc(N)c([N+](=O)[O-])c(NCCO)n1`: the fold change is 0.91. For `CCCCOc1ccc(C(=O)NCc2ccncc2)cc1` the value was 1.15. For the molecule `CN(C)c1ccnc2sc(C(=O)c3ccccc3)c(N)c12`, the fold change was 3.79 (active). For `O=C(CN(c1cccc(Cl)c1)S(=O)(=O)c1ccccc1)NN=C1CCCC1` the value was 1.17; for `Cc1cc(NC(=O)Nc2ccccc2[N+](=O)[O-])no1`, 1.12. For `CCN(CC)P(=O)(Nc1ccc(SC(F)F)cc1)c1ccc(N(C)C)cc1NC(=O)c1ccco1` (configuration not stated) the value was 0.57. Under `COc1cccc(/C=C/C(=O)Nc2ccc3c(c2)OCCO3)c1` stands 6.74 (active); under `OCCNCc1cccc(OCc2ccccc2Cl)c1`, 0.98. As for `CC(=O)c1cc(C#N)c(N2CCCCC2)nc1C`, the fold change is 1.09. As for `CCc1cccc(NC(=O)CCNS(=O)(=O)c2cccc3nonc23)c1`, the fold change is 1.16. For `COc1ccccc1N1CCN(C(=O)c2cc(-c3ccc(Br)cc3)on2)CC1`, the fold change was 1.31. For `CC1CCCN(c2ccc(C(=O)NCCc3ccccc3)cn2)C1` (configuration not stated) the value was 4.24 (active); for `C/C(=N\OCC(=O)Nc1ccc(Br)cc1)c1cccs1`, 1.23. With `CCC(C)(C)c1ccc(OCC(=O)N(C)C)c(C(C)(C)CC)c1`, the fold change was 0.82. Under `CC(C)(c1ccccc1)c1ccc(OCCN)cc1` stands 1.16; under `COc1cccc(NC(=S)N(Cc2ccc(C)cc2)Cc2ccccn2)c1`, 1.01; under `Cc1ncc(CC(=O)n2cc(C(=O)c3cc(Cl)ccc3O)cn2)s1`, 0.9. For `COc1ccc(CN2CN(C3CCCC3)CSC2=S)cc1` the value was 1.11; for `O=C(NCCc1ccccc1)c1ccc(OCCOc2ccccc2)cc1`, 1.27; for `O=C(COC(=O)C1CCCCC1)Nc1ccc([N+](=O)[O-])cc1`, 6.28 (active). Under `COc1ccc(OC)c(/C=C/C(=O)OCC(=O)Nc2ccc3c(c2)OCCO3)c1` stands 1; under `O=C(NC1CCCC1)C(c1ccc(N2CCOCC2)cc1)N(C(=O)c1ccco1)c1ccccc1F` (configuration not stated), 1.05; under `CCCOc1ccc2c3c(c(=O)oc2c1OCCC)CCC3`, 5.55 (active). Regarding `Cc1cc(C)nc(N2CCC(C(=O)Nc3ccc4c(c3)OCCO4)CC2)n1`, the fold change is 1.22. Regarding `CN(C)CCOc1cccc(Br)c1`, the fold change was 1.12.

Consider `COc1ccccc1-c1cc(C(=O)NCCCn2ccnc2)no1`, for which the fold change is 1.28. Under `NS(=O)(=O)c1ccc(NC(=O)COC(=O)c2ccc(Cl)nc2)cc1` stands 0.87; under `Cc1ccc(S(=O)(=O)N(C)C)cc1NC(=O)c1ccccc1Br`, 1.05; under `CC(C)N1CCC(=NNc2ccc([N+](=O)[O-])cc2S(=O)(=O)N2CCOCC2)CC1`, 1.19. For `CCCCCC(=O)Nc1ccc(-c2cn3cccnc3n2)cc1` the value was 0.94; for `COc1ccc2oc(-c3cccc(NC(=O)CSc4ccc(Cl)cc4)c3)nc2c1`, 5.09 (active); for `N/C(=N\OC(=O)c1ccc2c(c1)OCO2)c1ccc(Br)cc1`, 3.37 (active). Under `O=C(c1ccc2ccccc2n1)N1CCN(c2ccccc2Cl)CC1` stands 2.01; under `Cc1occc1C(=O)N1CCCc2ccccc21`, 1.12; under `O=c1oc2ccccc2cc1-c1csc(Nc2ccc(O)cc2)n1`, 7.39 (active).

In the case of `CC(=O)c1sc(N/N=C\c2ccc(C)cc2)nc1C`, the fold change is 2.4.

As for `CCCCC(CC)CNC(=O)C(=O)C1C(=O)Nc2ccccc21` (configuration not stated), the fold change was 1.17. `O=C(c1cnn(-c2ccc(Cl)cc2)c1)c1ccccc1O`: the fold change was 6.38 (active). Under `CCn1c(SCC(=O)N(C)C2CCS(=O)(=O)C2)nnc1-c1cccs1` (configuration not stated) stands 1.03. For `COC(=O)C(=Nc1ccccc1)/C(C(=O)C(=O)N(C)c1ccccc1)=C(\O)c1ccc(Cl)cc1` the value was 0.95. Regarding `O=C(O)/C=C/c1ccc(S(=O)(=O)N2CCCCCC2)cc1`, the fold change was 1.17. For `COc1ccc(C(=O)/C=C/Nc2ccccn2)cc1` the value was 2.22. Under `CCOc1cnc(C(=O)NNC(=O)c2ccccc2Br)o1` stands 1.13; under `CC1CCN(C(=S)c2cccc(O)c2)CC1`, 1.37. For `NC(=O)Cc1nc2scc(-c3ccc(Cl)cc3)c2c(=O)[nH]1` the value was 0.99; for `CNC(=S)Nc1ccc([N+](=O)[O-])cc1`, 1.13; for `COc1ccc(-c2cn3ccsc3n2)cc1`, 5.24 (active). As to `Cn1c(=N)n(CC(O)c2cccs2)c2ccccc21` (configuration not stated), the fold change was 1.08. For `COc1ccccc1CC(=O)Nc1ccc(F)cc1F` the value was 1.07. For `C=CCn1c(-c2sc(-c3ccccc3)nc2C)n[nH]c1=S` the value was 1.29; for `Cc1nc2cc(NC(=O)NCc3ccccc3)ccc2o1`, 1.54.

Values taken from PubChem BioAssay AID1239 (SRMLSC, 2008).
